Test results taken from PubChem BioAssay (NCI).
The panel holds about 83,000 compounds, 20% with a hit somewhere; the sample as a whole holds those more often.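 Treatment: one concentration, 48 hours, 96-well format. Scoring: percent growth, with anything below 10 considered active.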 Activity calls are given as the source filed them.

tested on: A498 renal; test: NCI-60 one-dose screen, 48 h (100 = growth as untreated, 0 = no growth, -100 = all killed); conditions: 10 µM unless noted

Structure (SMILES)	growth
C=CC(=O)Nc1ccc2ncnc(Nc3cccc(NS(=O)(=O)CCC)c3Cl)c2c1	-14.3% (active)
COc1ccccc1/C=C/C1=C(C)CCC(c2ccccc2OC)C1C (configuration not stated)	-4.12% (active)
CN(C)CCOc1nc2c3cc([N+](=O)[O-])ccc3nn2c2ccccc12	31.6% (inactive)
O=C(c1ccccc1)[C@@H](c1ccccc1)[C@]1(O)C(=O)Nc2ccccc21	100% (inactive)
CCOC(=O)C1=C(c2ccccc2)N=C2SC=C(c3cccc([N+](=O)[O-])c3)N2C1c1ccc(O)cc1 (configuration not stated)	78.9% (inactive)
COC1CC(O)C2=C(CC3C(/C(C)=C\CC=C(C)C)CCC3(C)O2)C1=O (configuration not stated)	103% (inactive)
COc1cc(C(=O)/C=C/c2c(-c3cccs3)nc3sc(C)cn23)cc(OC)c1OC	-15.7% (active)
CSc1nc(N)c2c(n1)NC(c1ccccc1)C1CCc3ccccc3C1=N2 (configuration not stated)	42.7% (inactive)
COC(=O)c1c(C)nc(C)c2c1C(=O)C(Br)=C(NCCCCO)C2=O	115% (inactive)
COc1ccc(S(=O)(=O)Oc2ccc(-c3sc4cc(OS(=O)(=O)c5ccc(OC)cc5)ccc4c3C(=O)c3ccc(OCCN4CCCCC4)cc3)cc2)cc1	105% (inactive)
C=C(c1ccc(C(=O)O)c(F)c1)c1cc2c(cc1C)C(C)(C)C=CC2(C)C	75.8% (inactive)
COc1cc(C2=Nc3c(N)nc(N)nc3NC(c3cccc(Nc4ccnc5cc(C(F)(F)F)ccc45)c3)C2)cc(OC)c1OC (configuration not stated)	79.8% (inactive)

tested on: CCRF-CEM leukemia; test: as above; conditions: 10 µM unless noted

Structure (SMILES)	growth
CN1CCN(CCCNC(=O)c2c3c(n4ccccc24)C(=O)c2ncccc2C3=O)CC1	-11.5% (active)
CN1CCN(CC(=O)N(C)c2ccc(N=C(c3ccccc3)c3c(O)[nH]c4ccc([N+](=O)[O-])cc34)cc2)CC1	15.1% (inactive)
CCCCCCCCNc1ncnc2c1ncn2Cc1nnc2c3ccccc3c(Cl)nn12	24.2% (inactive)
CC/C(=C(/c1ccc(Cl)cc1)c1ccc(OCCCN(C)C)cc1)c1ccc(OC)cc1	37% (inactive)
CCN(CC)CCCNC(=O)c1c2c(n3ccccc13)C(=O)c1ncccc1C2=O	-36.2% (active)
CCCn1cnc2c(c1=N)C(c1ccc(Cl)cc1)c1sc3c(F)cccc3c1O2 (configuration not stated)	64.4% (inactive)
Cc1ccc(C23CCC(=O)N2CCc2cncn23)cc1 (configuration not stated)	95.1% (inactive)
O=C(COc1ccc(/C=C2\Oc3ccccc3C2=O)cc1)Nc1nccs1	0% (active)
Cc1c(C(=O)C(SC(=S)N2CCOCC2)SC(=S)N2CCOCC2)nnn1-c1ccc([N+](=O)[O-])cc1	67.9% (inactive)
O=[N+]([O-])c1ccc(Oc2cccc3c(Oc4ccc([N+](=O)[O-])cc4[N+](=O)[O-])cccc23)c([N+](=O)[O-])c1	95.7% (inactive)
CN(C)CCOc1ccc(/C(=C(/CCCCCCCCCC[P+](c2ccccc2)(c2ccccc2)c2ccccc2)c2ccccc2)c2ccccc2)cc1	-56% (active)
CC1(C)CC[C@]2(CO)CC[C@]3(C)C(=CC[C@@H]4[C@@]5(C)CCNCC(C)(C)[C@@H]5CC[C@]43C)[C@@H]2C1	73.8% (inactive)
O=c1oc2ccccc2cc1-c1nn(-c2ccccc2)cc1/C=N/Nc1nc(-c2ccccc2)c(N=Nc2ccccc2)s1	69.7% (inactive)
COc1cc(/C=C2\CN(S(=O)(=O)c3ccc(C)cc3)C/C(=C\c3cc(CN4CCCC4)c(O)c(OC)c3)C2=O)cc(CN2CCCC2)c1O	-5.62% (active)
Nc1ccc(Cl)c2c(=O)c3ccccc3[nH]c12	100% (inactive)
COC(=O)c1sc(-c2ccc(C)cc2)cc1O	103% (inactive)
CCOC(=O)CSc1nc2sc3c(c2c(=O)n1-c1ccccc1)CCCCC3	97% (inactive)
O=C1NCCS(=O)(=O)/C1=C\C=C\c1cccc(C(F)(F)F)c1	0.774% (active)
COc1cc(/C=C2\C(=O)N(CCOc3cc(O)c4c(=O)cc(-c5ccccc5)oc4c3)c3ccccc32)cc(OC)c1O	49.6% (inactive)
CNC1=C([N+](=O)[O-])C(c2ccc(OC)cc2)C(C#N)=C(c2ccc[nH]2)O1 (configuration not stated)	43.1% (inactive)

Structure (SMILES)	growth
COc1cccc2cc(N(C)c3ncnc4ccccc34)ccc12	22% (inactive)
Cc1[nH]c(C(=O)Nc2ccc(C(N)=O)cc2OC(C)C)c(Cl)c1Cl	92.5% (inactive)
Nc1nc(N)c2c(n1)NC(c1cccc(Nc3ccnc4cc(C(F)(F)F)ccc34)c1)CC(c1ccc(Cl)cc1)=N2 (configuration not stated)	19.2% (inactive)
COC1=C(OC)C(=O)C(CCCCCCCCCCO)=C(C)C1=O	29.1% (inactive)
O=C1c2c(c3c4cccnc4[nH]c3c3ccc4ccccc4c23)C(=O)N1O	15.3% (inactive)
CCN1CCN(C(=O)[C@]23CC[C@@H](C)[C@H](C)[C@@H]2C2=CC[C@@H]4[C@@]5(C)C/C(=C/c6ccncc6)C(=O)C(C)(C)[C@@H]5CC[C@@]4(C)[C@]2(C)CC3)CC1	5.24% (active)
C=CC(=O)Nc1ccc2ncnc(Nc3cccc(NS(=O)(=O)CCC)c3Cl)c2c1	50.2% (inactive)
COc1ccccc1/C=C/C1=C(C)CCC(c2ccccc2OC)C1C (configuration not stated)	-9.01% (active)
CN(C)CCOc1nc2c3cc([N+](=O)[O-])ccc3nn2c2ccccc12	11.7% (inactive)
COc1ccc(-c2nc(SCCC(C)C)nc(N/N=C(/C)c3ccc(N)cc3)c2C#N)cc1	95.8% (inactive)
O=C(c1ccccc1)[C@@H](c1ccccc1)[C@]1(O)C(=O)Nc2ccccc21	100% (inactive)
CCOC(=O)C1=C(c2ccccc2)N=C2SC=C(c3cccc([N+](=O)[O-])c3)N2C1c1ccc(O)cc1 (configuration not stated)	98.1% (inactive)
Cn1nc(-c2ccc(Cl)cc2)nc2c(=O)n(C)c(=O)nc1-2	-27.6% (active)
COC1CC(O)C2=C(CC3C(/C(C)=C\CC=C(C)C)CCC3(C)O2)C1=O (configuration not stated)	88.1% (inactive)
COc1cc(C(=O)/C=C/c2c(-c3cccs3)nc3sc(C)cn23)cc(OC)c1OC	19.5% (inactive)
CSc1nc(N)c2c(n1)NC(c1ccccc1)C1CCc3ccccc3C1=N2 (configuration not stated)	20% (inactive)
COC(=O)c1c(C)nc(C)c2c1C(=O)C(Br)=C(NCCCCO)C2=O	71.8% (inactive)
COc1ccc(S(=O)(=O)Oc2ccc(-c3sc4cc(OS(=O)(=O)c5ccc(OC)cc5)ccc4c3C(=O)c3ccc(OCCN4CCCCC4)cc3)cc2)cc1	97.7% (inactive)
C=C(c1ccc(C(=O)O)c(F)c1)c1cc2c(cc1C)C(C)(C)C=CC2(C)C	85.3% (inactive)
COc1cc(C2=Nc3c(N)nc(N)nc3NC(c3cccc(Nc4ccnc5cc(C(F)(F)F)ccc45)c3)C2)cc(OC)c1OC (configuration not stated)	51.7% (inactive)
